Results on 44 compounds are retold here after paper PMC4336329 (PLoS ONE, 2015).

Structures are written as SMILES. Screen size: about 310,000 compounds; about 14,000 (4.5%) showed an effect of 50% or more. The effect is printed as a negative number. The list comes from a sample in which strong results are over-represented; it also holds similar structures and randomly drawn compounds.
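Also: peak tail current of the secondary pulse compared with the same well before compound.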

Sequence of human ether-à-go-go-related gene (hERG) potassium channel (Q12809 whole entry, looked up): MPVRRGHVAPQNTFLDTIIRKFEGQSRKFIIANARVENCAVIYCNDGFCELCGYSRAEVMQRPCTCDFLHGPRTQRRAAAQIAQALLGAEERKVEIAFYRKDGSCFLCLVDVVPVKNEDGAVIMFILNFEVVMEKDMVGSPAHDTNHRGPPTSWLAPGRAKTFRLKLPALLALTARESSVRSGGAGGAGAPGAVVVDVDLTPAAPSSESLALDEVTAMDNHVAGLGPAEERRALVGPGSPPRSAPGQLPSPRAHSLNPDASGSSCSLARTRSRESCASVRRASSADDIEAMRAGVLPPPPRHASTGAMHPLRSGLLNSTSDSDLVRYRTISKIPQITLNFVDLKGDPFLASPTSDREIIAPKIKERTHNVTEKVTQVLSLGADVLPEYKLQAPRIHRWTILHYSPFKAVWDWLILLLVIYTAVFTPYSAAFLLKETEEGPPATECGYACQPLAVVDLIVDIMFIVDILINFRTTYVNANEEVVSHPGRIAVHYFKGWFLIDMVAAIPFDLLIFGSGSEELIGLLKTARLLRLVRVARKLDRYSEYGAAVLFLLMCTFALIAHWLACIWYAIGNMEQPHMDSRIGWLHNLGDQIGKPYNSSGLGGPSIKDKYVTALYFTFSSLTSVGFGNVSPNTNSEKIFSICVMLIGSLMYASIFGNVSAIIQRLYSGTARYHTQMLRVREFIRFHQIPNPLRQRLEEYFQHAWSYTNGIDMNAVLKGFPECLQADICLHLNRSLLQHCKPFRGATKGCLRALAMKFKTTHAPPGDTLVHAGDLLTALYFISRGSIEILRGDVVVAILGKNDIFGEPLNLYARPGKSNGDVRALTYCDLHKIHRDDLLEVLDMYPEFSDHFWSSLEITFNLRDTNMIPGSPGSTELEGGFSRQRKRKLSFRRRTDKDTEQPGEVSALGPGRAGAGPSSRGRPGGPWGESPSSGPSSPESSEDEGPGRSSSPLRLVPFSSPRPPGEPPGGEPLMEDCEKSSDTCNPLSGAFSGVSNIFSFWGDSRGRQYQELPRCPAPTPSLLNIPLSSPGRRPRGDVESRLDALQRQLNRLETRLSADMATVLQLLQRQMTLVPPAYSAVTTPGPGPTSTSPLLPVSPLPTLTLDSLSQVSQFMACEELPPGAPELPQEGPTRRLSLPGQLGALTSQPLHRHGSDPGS

The assay addresses human ether-à-go-go-related gene (hERG) potassium channel (human, UniProt Q12809). In words: primary screen, population patch clamp on CHO cells stably expressing hERG; higher = less effect of the substance.
As to `COc1ccc2c(Cl)c(C(=O)N/N=C3\CCCC(=O)C3)sc2c1`, the “hERG current change (%, negative = inhibition) at 10uM” value is on record as -9.05%.

With `CCC1Oc2ccccc2N(CC(=O)NCCCN2CCCC2)C1=O` (centres unmarked), the “hERG current change (%, negative = inhibition) at 10uM” value was 15.9%.

For the compound `Cc1onc(-c2ccccc2)c1C(=O)N1CCN(Cc2ccc3c(c2)OCO3)CC1.Cl`, the “hERG current change (%, negative = inhibition) at 10uM” value is reported as 17.5%.

For `COc1ccc(CN(C(=O)c2cnccn2)C(C(=O)Nc2ccc(F)cc2)c2ccccc2)cc1` (centres unmarked), the “hERG current change (%, negative = inhibition) at 10uM” value is on record as -68.2%.

With `Cc1ccc(NC(=O)C(c2ccccc2)N2CCN(C(=O)c3ccco3)CC2)cc1Cl` (centres unmarked), the “hERG current change (%, negative = inhibition) at 10uM” value is recorded as -21.3%.

For `CC(C#N)Sc1ncnc2sc3c(c12)CCC3` (centres unmarked), the “hERG current change (%, negative = inhibition) at 10uM” value is recorded as 0.835%.

As to `Br.CC(C)(C)c1cc(C2=CSC3=NCCN23)cc(C(C)(C)C)c1O`, the “hERG current change (%, negative = inhibition) at 10uM” value is -76.2%.

As for `CCOc1ccccc1NC(=O)CCS(=O)(=O)c1ccc(OC)cc1`, the “hERG current change (%, negative = inhibition) at 10uM” value is -0.411%.

Take `COc1ccccc1NC(=O)CSC1=NCCN1.Cl`: the “hERG current change (%, negative = inhibition) at 10uM” value is listed as 36.3%.

For `CCN(CC)S(=O)(=O)c1ccc(F)c(C(=O)NCCCN2CCOCC2)c1`, the “hERG current change (%, negative = inhibition) at 10uM” value was -11.7%.

As to `CCC(=O)NC(C)C(c1cccs1)N1CCN(Cc2ccccc2)CC1` (centres unmarked), the “hERG current change (%, negative = inhibition) at 10uM” value is listed as -11.6%.

Take `CCc1ccc(NC(=O)C(=O)N/N=C(\C)CC(=O)Nc2ccccn2)cc1`: the “hERG current change (%, negative = inhibition) at 10uM” value is -8.33%.

Turning to `O=C(CNc1cc(S(=O)(=O)N2CCOCC2)ccc1NCC1CCCO1)Nc1ccc(C(F)(F)F)cc1` (centres unmarked), the “hERG current change (%, negative = inhibition) at 10uM” value is -30.4%.

With `Cc1c(C)c2ccc(OC(C)C(=O)N3CC[C@@]4(O)CCCC[C@H]4C3)cc2oc1=O` (some centres unmarked), the “hERG current change (%, negative = inhibition) at 10uM” value is reported as -11.2%.

As for `O=C(Nc1ccccc1F)c1ccccc1-c1ccc(C(F)(F)F)cc1`, the “hERG current change (%, negative = inhibition) at 10uM” value is -5.12%.

On to `C=CCN1CCN(C(=O)c2oc3ccccc3c2C)CC1`, for which the “hERG current change (%, negative = inhibition) at 10uM” value is reported as -0.434%.

With `Cc1cccc(C(=O)NCC(=O)NC(C)CCc2ccccc2)c1` (centres unmarked), the “hERG current change (%, negative = inhibition) at 10uM” value is reported as -0.165%.

`COCc1ccc(C(=O)N2CCCC(N3CCN(c4ccc(F)cc4)CC3)C2)o1` (centres unmarked): the “hERG current change (%, negative = inhibition) at 10uM” value was -47.3%.

For `N#CC(Cc1ccc(OC(F)F)cc1)c1nc2ccccc2[nH]1` (centres unmarked), the “hERG current change (%, negative = inhibition) at 10uM” value was -70.1%.

For the compound `Nc1ccccc1-c1nnc(-c2ccc(-c3ccccc3)cc2)o1`, the “hERG current change (%, negative = inhibition) at 10uM” value was determined as 10.1%.

For `Cc1nc(NS(=O)(=O)c2ccccc2)sc1C(=O)N/N=C/c1ccccc1`, the “hERG current change (%, negative = inhibition) at 10uM” value is recorded as -2%.

Take `CCCC(C)C1(CC)C(=O)NC(=O)N=C1N` (centres unmarked): the “hERG current change (%, negative = inhibition) at 10uM” value is -76.5%.

For the compound `Cc1nc(SCC(=O)NCc2ccco2)nc(C)c1C`, the “hERG current change (%, negative = inhibition) at 10uM” value is listed as -6.76%.

For the compound `Clc1ccccc1Cn1nnc2c(Nc3ccccc3)ncnc21`, the “hERG current change (%, negative = inhibition) at 10uM” value turned out to be -0.775%.

With `COC(=O)CCCC1=CC2=CC(=O)C(C)(OC(=O)c3cccs3)C(=O)C2=CN1CCCCO` (centres unmarked), the “hERG current change (%, negative = inhibition) at 10uM” value is 3.74%.

Regarding `C=C(C)Cn1c(=O)c2c(nc3n2CCCN3Cc2ccccc2)n(C)c1=O`, the “hERG current change (%, negative = inhibition) at 10uM” value was -17.9%.

Regarding `CC(C)N(Cc1cn[nH]c1-c1ccc(-c2ccccc2)cc1)Cc1nccn1C`, the “hERG current change (%, negative = inhibition) at 10uM” value is reported as -71.9%.

`CC(NS(=O)(=O)c1ccc(F)cc1)C(=O)Nc1ccc2c(c1)OCCO2` (centres unmarked): the “hERG current change (%, negative = inhibition) at 10uM” value was found to be 13.2%.

For the compound `CCOC(=O)N1CCN(Cc2nc(Cc3cccc(C(F)(F)F)c3)no2)CC1`, the “hERG current change (%, negative = inhibition) at 10uM” value was -15%.

Regarding `CCOc1ccccc1NC(=O)c1cccc(NC(=O)CC(c2ccccc2)c2ccccc2)c1`, the “hERG current change (%, negative = inhibition) at 10uM” value is given as -67.1%.

`COC(=O)c1ccc2nc(C)cc(Nc3ccc(N(C)C)cc3)c2c1.Cl`: the “hERG current change (%, negative = inhibition) at 10uM” value is listed as -67.1%.

On to `COCCNC(C(=O)Nc1ccc([N+](=O)[O-])cc1Br)c1ccccc1` (centres unmarked), for which the “hERG current change (%, negative = inhibition) at 10uM” value is reported as -74%.

Consider `C=CCOc1ccc(/C=N/NC(=O)C(=O)N2CCCCCC2)cc1OC`, for which the “hERG current change (%, negative = inhibition) at 10uM” value is given as 16.5%.

With `O=C(CCc1ccccc1)OCCOC(=O)CCc1ccccc1`, the “hERG current change (%, negative = inhibition) at 10uM” value was 22.1%.

Consider `Cc1ccccc1NC(=S)N1CCN(Cc2ccc3c(c2)OCO3)CC1`, for which the “hERG current change (%, negative = inhibition) at 10uM” value is on record as -10.3%.

With `CCC(=O)Nc1cc(C(=O)O)ccc1Sc1ccc(C)cc1`, the “hERG current change (%, negative = inhibition) at 10uM” value was found to be 4.85%.

In the case of `O=C(O)c1ccc(N/N=C/c2ccc(-c3cccc(Cl)c3)o2)cc1`, the “hERG current change (%, negative = inhibition) at 10uM” value came to 8.51%.

For `Cc1cc(NC(=O)C(C)SCC(=O)N(C)CC(=O)Nc2ccc(F)cc2)no1` (centres unmarked), the “hERG current change (%, negative = inhibition) at 10uM” value is 7.59%.

`Cc1ccc(CC(=O)Nc2cc(C)ccn2)cc1`: the “hERG current change (%, negative = inhibition) at 10uM” value is listed as 11.2%.

In the case of `C/C=C/Cn1c(N2CCCCCC2)nc2c1c(=O)[nH]c(=O)n2C`, the “hERG current change (%, negative = inhibition) at 10uM” value is -5.14%.

Take `O=c1oc(Nc2ccc(F)cc2)nc2ccccc12`: the “hERG current change (%, negative = inhibition) at 10uM” value is 6.68%.

With `Cc1ccc(C(=O)Nc2ccc(SC(F)F)cc2)s1`, the “hERG current change (%, negative = inhibition) at 10uM” value worked out at 24.4%.

Regarding `Cc1ccc(-n2ncc(C(=O)Nc3ccc(Cl)cc3)c2C2CCNCC2)cc1C.Cl`, the “hERG current change (%, negative = inhibition) at 10uM” value is given as -71.7%.

Turning to `Cc1ccc2c(c1)C1CN(C)CCC1N2C(=O)COc1ccc(N(C)C(=O)C(C)(C)C)cc1` (centres unmarked), the “hERG current change (%, negative = inhibition) at 10uM” value is recorded as -9.48%.
